Test in all cases: DAPPL (digital affinity profiling via proximity ligation, sequencing); 10 mM Tris-HCl pH 7.5, 50 mM NaCl, 1 mM DTT, 4% glycerol, room temperature, 30 min; GST-TFs on glutathione beads, 16-mer random dsDNA library, 0.1% formaldehyde crosslink after washing; high values mean tight binding
One test addresses T1, FLI1 (Homo sapiens, UniProt Q01543 1-452).
T1 sequence: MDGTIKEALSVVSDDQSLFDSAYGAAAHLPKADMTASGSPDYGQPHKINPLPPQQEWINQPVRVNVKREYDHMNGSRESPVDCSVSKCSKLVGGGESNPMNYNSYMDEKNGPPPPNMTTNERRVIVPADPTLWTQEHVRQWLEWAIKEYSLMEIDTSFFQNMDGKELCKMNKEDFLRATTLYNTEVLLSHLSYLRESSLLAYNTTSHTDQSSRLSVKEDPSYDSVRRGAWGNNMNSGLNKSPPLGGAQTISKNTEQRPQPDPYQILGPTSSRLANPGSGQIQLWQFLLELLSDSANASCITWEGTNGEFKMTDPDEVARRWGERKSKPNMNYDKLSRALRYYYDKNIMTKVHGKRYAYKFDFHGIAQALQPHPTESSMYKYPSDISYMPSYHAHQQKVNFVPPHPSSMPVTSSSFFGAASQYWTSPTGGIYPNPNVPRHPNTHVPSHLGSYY
The settings on record: protein: recombinant; tags: N-terminal GST; dsDNA, one strand shown. Put shortly: (§1)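 Sequencing on an Illumina NextSeq500 followed washing, crosslinking with 0.1% formaldehyde, proximity ligation (BsaI/T4 ligase, 1 h, 37 °C) and PCR amplification of pools that had been incubated for 30 min at room temperature with 200 nmole of a random double-stranded 16-mer DNA library in Tris/NaCl/DTT/glycerol buffer. Each pool held DNA-barcoded human transcription factors, expressed in yeast as GST fusions and captured on glutathione beads, plus a tag-only sample. Binding signal is a hexamer's read frequency for a factor divided by its frequency in the tag-only sample.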

The next test deals with T2, ELK1 (Homo sapiens, UniProt P19419 1-428).
T2 sequence: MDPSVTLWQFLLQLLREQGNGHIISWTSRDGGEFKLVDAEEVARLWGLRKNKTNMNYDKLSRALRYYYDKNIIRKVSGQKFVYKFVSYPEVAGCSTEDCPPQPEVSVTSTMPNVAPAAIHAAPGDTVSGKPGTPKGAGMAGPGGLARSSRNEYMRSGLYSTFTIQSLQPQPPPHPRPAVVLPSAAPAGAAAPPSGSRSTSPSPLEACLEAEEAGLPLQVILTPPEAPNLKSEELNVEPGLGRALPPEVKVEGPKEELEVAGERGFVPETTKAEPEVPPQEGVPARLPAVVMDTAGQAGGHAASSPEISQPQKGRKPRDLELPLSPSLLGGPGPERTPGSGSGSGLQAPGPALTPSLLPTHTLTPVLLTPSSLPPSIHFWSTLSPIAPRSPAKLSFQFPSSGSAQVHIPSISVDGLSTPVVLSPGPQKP
The following applies: protein: recombinant; tags: N-terminal GST; dsDNA, one strand shown. The essentials:
as §1

For another test, the target named is T3, GABPA (Homo sapiens, UniProt Q06546 1-454).
T3 sequence: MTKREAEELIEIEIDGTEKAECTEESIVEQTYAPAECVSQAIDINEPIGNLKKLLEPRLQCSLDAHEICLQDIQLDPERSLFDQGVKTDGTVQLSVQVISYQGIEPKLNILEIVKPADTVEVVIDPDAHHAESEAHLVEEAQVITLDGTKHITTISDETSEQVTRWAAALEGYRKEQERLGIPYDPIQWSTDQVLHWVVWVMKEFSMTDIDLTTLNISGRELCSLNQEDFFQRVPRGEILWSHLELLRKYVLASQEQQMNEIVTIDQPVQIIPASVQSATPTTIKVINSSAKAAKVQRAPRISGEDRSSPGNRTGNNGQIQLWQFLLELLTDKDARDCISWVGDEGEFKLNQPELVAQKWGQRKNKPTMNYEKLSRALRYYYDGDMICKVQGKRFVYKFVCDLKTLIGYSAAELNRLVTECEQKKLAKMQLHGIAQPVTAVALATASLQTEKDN
The following applies: protein: recombinant; tags: N-terminal GST; dsDNA, one strand shown. Put shortly: as §1

The next test addresses T4, ERG (Homo sapiens, UniProt P11308 1-479).
T4 sequence: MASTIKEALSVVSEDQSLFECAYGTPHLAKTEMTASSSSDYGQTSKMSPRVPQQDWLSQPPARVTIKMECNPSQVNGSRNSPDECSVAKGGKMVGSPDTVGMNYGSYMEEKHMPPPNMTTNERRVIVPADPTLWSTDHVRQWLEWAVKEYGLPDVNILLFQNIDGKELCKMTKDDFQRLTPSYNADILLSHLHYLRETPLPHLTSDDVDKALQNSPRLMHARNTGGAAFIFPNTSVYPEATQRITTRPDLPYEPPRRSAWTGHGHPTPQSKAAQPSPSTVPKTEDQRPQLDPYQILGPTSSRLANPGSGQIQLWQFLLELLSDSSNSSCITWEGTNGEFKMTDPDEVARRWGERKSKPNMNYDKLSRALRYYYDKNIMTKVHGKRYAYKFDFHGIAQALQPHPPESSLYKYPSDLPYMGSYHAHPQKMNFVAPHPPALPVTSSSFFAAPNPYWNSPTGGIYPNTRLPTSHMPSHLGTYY
The following applies: protein: recombinant; tags: N-terminal GST; dsDNA, one strand shown. The essentials:
as §1

For the next test, the target named is ELF1 (Homo sapiens, UniProt P32519 1-619). The following applies: protein: recombinant; tags: N-terminal GST; dsDNA, one strand shown. The essentials: as §1
A further test addresses T5, EHF (Homo sapiens, UniProt Q9NZC4 1-300).
T5 sequence: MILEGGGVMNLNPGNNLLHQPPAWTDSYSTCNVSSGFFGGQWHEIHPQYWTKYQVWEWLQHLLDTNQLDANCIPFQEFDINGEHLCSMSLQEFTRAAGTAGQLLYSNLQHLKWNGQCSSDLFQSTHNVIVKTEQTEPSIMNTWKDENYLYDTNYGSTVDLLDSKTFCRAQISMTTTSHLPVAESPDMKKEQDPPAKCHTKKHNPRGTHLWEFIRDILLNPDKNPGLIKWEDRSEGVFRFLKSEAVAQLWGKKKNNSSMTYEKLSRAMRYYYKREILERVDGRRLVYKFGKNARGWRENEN
The following applies: protein: recombinant; tags: N-terminal GST; dsDNA, one strand shown. The essentials: as §1

Another test addresses SPI1 (Homo sapiens, UniProt P17947 1-270). The following applies: protein: recombinant; tags: N-terminal GST; dsDNA, one strand shown. The essentials: as §1
The target in the next test is SPIB (Homo sapiens, UniProt Q01892 1-262). The settings on record: protein: recombinant; tags: N-terminal GST; dsDNA, one strand shown. Put shortly: as §1
A further test addresses T6, ELK3 (Homo sapiens, UniProt P41970 1-407).
T6 sequence: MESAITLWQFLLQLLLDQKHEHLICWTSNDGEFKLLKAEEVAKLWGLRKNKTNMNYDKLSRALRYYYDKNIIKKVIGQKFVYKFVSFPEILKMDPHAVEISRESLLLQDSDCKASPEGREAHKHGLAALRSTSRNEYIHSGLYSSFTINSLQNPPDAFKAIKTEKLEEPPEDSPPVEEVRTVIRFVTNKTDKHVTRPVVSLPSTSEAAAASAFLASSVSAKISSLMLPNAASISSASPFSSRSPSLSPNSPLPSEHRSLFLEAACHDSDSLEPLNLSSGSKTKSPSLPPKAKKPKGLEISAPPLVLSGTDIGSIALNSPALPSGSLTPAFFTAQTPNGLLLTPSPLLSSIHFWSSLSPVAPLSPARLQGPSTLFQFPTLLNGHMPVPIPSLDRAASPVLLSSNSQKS
The following applies: protein: recombinant; tags: N-terminal GST; dsDNA, one strand shown. The essentials: as §1

The next test has as its target T7, FEV (Homo sapiens, UniProt Q99581 1-238).
T7 sequence: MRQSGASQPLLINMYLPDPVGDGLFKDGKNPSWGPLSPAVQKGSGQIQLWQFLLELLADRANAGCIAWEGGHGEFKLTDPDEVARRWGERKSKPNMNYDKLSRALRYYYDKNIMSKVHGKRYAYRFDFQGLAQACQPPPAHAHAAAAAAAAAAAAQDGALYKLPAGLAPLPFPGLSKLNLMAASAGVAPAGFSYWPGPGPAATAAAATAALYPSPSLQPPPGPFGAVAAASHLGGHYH
The settings on record: protein: recombinant; tags: N-terminal GST; dsDNA, one strand shown. The essentials:
as §1

The target in another test is ETV5 (Homo sapiens, UniProt P41161 1-510). The settings on record: protein: recombinant; tags: N-terminal GST; dsDNA, one strand shown. The essentials: as §1
For a further test, the target named is HSF1 (Homo sapiens, UniProt Q00613 1-529). The settings on record: protein: recombinant; tags: N-terminal GST; chain copies: 3; dsDNA, one strand shown. Put shortly: as §1
In another test the target is T8, SPIC (Homo sapiens, UniProt Q8N5J4 1-248).
T8 sequence: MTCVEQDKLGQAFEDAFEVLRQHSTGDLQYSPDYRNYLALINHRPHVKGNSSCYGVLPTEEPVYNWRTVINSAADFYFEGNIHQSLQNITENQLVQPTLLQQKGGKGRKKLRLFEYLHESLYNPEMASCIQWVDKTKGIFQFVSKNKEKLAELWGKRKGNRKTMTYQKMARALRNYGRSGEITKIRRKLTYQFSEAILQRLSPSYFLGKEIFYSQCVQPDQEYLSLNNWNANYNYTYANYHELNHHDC
The settings on record: protein: recombinant; tags: N-terminal GST; dsDNA, one strand shown. The essentials: as §1

For a further test, the target named is ELF4 (Homo sapiens, UniProt Q99607 1-663). The settings on record: protein: recombinant; tags: N-terminal GST; dsDNA, one strand shown. Put shortly: as §1
A further test deals with T9, ELK4 (Homo sapiens, UniProt P28324-2 1-405).
T9 sequence: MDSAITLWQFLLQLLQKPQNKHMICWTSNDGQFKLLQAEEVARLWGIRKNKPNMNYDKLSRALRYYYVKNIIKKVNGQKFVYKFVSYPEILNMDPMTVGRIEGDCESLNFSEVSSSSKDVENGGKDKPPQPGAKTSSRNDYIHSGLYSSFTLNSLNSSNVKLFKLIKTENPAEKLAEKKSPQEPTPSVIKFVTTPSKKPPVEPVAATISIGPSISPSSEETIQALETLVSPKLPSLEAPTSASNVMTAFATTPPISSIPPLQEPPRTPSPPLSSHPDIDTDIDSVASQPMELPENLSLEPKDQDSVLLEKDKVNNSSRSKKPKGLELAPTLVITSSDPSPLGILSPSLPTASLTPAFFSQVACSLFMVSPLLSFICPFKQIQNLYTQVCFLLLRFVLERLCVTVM
The settings on record: protein: recombinant; tags: N-terminal GST; dsDNA, one strand shown. Put shortly: as §1

A further test concerns the target T10, ETV2 (Homo sapiens, UniProt O00321 1-342).
T10 sequence: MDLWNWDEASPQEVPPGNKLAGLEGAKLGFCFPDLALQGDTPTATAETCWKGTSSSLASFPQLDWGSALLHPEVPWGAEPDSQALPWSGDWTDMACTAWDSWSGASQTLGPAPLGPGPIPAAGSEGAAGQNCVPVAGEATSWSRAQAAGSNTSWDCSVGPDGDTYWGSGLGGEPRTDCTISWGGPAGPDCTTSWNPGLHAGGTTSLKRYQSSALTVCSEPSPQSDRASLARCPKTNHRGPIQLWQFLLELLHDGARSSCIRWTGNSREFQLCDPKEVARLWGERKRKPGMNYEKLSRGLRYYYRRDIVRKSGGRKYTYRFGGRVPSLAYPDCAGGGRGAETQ
The following applies: protein: recombinant; tags: N-terminal GST; dsDNA, one strand shown. Put shortly:
as §1

The target in another test is T11, ELF3 (Homo sapiens, UniProt P78545 1-371).
T11 sequence: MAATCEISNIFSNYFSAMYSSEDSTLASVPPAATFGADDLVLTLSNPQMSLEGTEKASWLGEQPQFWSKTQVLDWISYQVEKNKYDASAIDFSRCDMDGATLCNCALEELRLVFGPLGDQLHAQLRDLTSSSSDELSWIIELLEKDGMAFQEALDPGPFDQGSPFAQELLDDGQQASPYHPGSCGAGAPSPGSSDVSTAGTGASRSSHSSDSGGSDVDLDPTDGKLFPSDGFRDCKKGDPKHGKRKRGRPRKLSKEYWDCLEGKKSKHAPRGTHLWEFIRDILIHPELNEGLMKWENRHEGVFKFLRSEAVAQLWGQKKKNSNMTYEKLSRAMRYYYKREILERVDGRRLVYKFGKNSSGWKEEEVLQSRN
The settings on record: protein: recombinant; tags: N-terminal GST; dsDNA, one strand shown. Put shortly: as §1

Another test has as its target ETV1 (Homo sapiens, UniProt P50549 1-477). The following applies: protein: recombinant; tags: N-terminal GST; dsDNA, one strand shown. Put shortly:
as §1

Chain of SPIB (Q01892 whole entry): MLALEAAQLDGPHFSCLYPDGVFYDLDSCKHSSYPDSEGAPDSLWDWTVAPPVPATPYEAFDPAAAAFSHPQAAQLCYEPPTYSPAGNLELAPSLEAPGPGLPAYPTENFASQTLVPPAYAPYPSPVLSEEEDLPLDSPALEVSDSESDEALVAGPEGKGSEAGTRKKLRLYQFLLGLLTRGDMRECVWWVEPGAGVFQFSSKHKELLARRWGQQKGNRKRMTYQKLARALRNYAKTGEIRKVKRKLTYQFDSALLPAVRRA
Chain of ETV5 (P41161 whole entry): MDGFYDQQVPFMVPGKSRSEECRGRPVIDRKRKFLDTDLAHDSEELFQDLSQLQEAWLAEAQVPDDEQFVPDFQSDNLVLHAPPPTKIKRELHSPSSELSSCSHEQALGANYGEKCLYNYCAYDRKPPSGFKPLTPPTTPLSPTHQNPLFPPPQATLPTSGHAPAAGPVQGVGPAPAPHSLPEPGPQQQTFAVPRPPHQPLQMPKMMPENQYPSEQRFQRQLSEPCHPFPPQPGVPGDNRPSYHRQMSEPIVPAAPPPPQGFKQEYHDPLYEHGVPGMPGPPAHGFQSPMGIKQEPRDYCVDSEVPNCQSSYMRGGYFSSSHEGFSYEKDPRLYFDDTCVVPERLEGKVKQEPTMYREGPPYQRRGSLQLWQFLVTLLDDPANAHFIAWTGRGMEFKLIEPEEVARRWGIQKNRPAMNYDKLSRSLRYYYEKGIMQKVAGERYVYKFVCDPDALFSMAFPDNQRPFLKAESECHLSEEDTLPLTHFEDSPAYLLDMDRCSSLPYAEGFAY
Chain of ELF4 (Q99607 whole entry): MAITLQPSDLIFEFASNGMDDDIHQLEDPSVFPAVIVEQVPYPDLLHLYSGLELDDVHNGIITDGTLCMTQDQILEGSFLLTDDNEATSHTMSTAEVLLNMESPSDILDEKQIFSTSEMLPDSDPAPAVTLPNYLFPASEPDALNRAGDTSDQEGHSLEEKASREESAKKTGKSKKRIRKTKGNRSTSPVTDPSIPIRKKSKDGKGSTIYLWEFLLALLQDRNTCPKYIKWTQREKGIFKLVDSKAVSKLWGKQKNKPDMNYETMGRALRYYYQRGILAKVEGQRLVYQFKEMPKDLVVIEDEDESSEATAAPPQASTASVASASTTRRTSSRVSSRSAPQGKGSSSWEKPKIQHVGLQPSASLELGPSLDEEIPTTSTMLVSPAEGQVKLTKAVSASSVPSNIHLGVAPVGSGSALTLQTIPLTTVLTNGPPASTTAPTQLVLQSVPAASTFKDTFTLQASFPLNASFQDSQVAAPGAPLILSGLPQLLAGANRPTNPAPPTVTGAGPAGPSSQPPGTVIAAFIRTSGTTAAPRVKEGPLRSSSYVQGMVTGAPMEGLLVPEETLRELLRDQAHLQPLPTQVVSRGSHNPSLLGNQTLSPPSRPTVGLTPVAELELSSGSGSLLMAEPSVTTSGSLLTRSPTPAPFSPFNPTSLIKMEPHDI
Chain of HSF1 (Q00613 whole entry): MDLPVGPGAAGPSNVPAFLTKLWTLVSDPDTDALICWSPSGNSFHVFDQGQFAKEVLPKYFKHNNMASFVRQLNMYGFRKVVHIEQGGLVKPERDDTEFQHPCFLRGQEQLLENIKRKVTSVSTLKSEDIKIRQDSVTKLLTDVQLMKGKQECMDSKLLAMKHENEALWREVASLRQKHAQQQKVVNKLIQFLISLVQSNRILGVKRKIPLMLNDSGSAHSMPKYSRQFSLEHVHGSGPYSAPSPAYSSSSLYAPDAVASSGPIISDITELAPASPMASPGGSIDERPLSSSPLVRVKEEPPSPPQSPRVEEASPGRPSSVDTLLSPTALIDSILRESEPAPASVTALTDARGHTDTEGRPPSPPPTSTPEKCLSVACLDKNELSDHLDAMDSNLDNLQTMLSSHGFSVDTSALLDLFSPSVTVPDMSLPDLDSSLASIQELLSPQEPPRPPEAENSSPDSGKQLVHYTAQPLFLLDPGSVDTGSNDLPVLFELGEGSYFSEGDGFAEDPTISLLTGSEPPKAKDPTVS
Chain of ETV1 (P50549 whole entry): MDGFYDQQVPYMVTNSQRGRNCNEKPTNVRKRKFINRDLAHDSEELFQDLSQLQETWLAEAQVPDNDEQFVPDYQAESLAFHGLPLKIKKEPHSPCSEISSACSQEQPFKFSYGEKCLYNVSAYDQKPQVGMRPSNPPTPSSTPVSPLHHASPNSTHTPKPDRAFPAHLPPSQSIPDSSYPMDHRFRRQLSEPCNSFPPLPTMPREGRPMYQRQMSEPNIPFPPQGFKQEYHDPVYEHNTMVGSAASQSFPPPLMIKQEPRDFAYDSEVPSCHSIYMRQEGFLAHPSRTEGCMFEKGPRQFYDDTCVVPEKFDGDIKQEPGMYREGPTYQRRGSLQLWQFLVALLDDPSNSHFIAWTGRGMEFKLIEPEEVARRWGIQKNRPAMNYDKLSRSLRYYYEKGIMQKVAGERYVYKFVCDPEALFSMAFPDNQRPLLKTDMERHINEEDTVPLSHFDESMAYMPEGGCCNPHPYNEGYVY
Chain of ELF1 (P32519 whole entry): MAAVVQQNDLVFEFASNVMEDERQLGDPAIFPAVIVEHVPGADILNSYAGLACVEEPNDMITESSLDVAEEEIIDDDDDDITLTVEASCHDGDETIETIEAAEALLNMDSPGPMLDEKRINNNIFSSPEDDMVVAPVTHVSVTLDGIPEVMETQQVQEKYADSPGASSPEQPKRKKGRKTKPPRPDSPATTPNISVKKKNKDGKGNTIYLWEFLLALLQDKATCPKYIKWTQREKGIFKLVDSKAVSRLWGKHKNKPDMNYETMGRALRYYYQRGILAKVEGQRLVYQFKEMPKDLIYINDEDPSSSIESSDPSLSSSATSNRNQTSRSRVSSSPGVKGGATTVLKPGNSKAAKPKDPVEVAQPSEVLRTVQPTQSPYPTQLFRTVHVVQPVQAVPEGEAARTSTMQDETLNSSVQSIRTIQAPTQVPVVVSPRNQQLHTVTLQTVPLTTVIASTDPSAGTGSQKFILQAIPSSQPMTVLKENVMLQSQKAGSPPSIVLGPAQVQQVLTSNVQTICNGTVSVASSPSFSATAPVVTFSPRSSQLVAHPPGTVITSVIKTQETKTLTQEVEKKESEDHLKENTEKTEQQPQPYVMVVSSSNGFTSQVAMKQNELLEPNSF

On to CACTGC, for which the binding signal is 1.45 fold enrichment (6-mer frequency, TF over GST control) with FLI1; 1.46 fold enrichment (6-mer frequency, TF over GST control) in the test with ELK1; 1.32 fold enrichment (6-mer frequency, TF over GST control) with GABPA; 1.41 fold enrichment (6-mer frequency, TF over GST control) with ERG; 1.44 fold enrichment (6-mer frequency, TF over GST control) in the test with ELF1; 1.58 fold enrichment (6-mer frequency, TF over GST control) with EHF. For the same sequence, the binding signal was 1.38 fold enrichment (6-mer frequency, TF over GST control) with SPI1; 1.44 fold enrichment (6-mer frequency, TF over GST control) with SPIB; 1.51 fold enrichment (6-mer frequency, TF over GST control) in the test with ELK3; 1.38 fold enrichment (6-mer frequency, TF over GST control) in the test with FEV; 1.37 fold enrichment (6-mer frequency, TF over GST control) in the test with ETV5; 1.04 fold enrichment (6-mer frequency, TF over GST control) with HSF1. For the same sequence, the binding signal is 1.46 fold enrichment (6-mer frequency, TF over GST control) with SPIC; 1.32 fold enrichment (6-mer frequency, TF over GST control) in the test with ELF4; 1.43 fold enrichment (6-mer frequency, TF over GST control) with ELK4; 1.28 fold enrichment (6-mer frequency, TF over GST control) with ETV2; 1.15 fold enrichment (6-mer frequency, TF over GST control) in the test with ELF3; 1.36 fold enrichment (6-mer frequency, TF over GST control) with ETV1.

The record behind these values is publication PMC7862700, “An all-to-all approach to the identification of sequence-specific readers for epigenetic DNA modifications on cytosine”.
